Activity calls are given as the source filed them.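 Rule for the calls, unless noted: active = inhibition at or above 50% relative to wild type and mutant plate controls; inactive = inhibition below 50%.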
Tests used:
[1] = inhibitors of TNFa-induced NFkB p65 translocation, primary screen, imaging, HUVEC, MLSMR starter and 10KST1 sets (AID 438;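 active = inhibition above 20% together with a positive visual image hit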;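 note: compound added about 3h40 before a 20 min TNFalpha stimulation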;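 for inhibition: signal is the nuclear over cytoplasmic p65 intensity ratio per well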); details: HUVEC TNFa-induced p65 nuclear translocation; cell count: measured here: nuclei count (cytotoxicity indicator), at 2.08 µM; inhibition: at 2 µM, stronger effect = higher value, 0% TNFa-plus-vehicle, 100% no-TNFa wells
[2] = reduction of polyQ htt aggregates in cells – imaging, exon1htt(103Q)mCFP cells, high-content imaging, primary screen (AID 483;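 active = visual image review flags a hit and inhibition of aggregation exceeds 20%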;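 note: compound exposure lasted 3 days before fixation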;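 for nuclei count: percent of the per-plate median nuclei count of sample wells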); details: exon1htt(103Q)mCFP cell line, aggregate imaging, at 2 µM; inhibition of aggregation: stronger effect = higher value; nuclei count: measured here: cell count, toxicity
[3] = endothelial E-selectin expression blockers – imaging, HUVEC, immunofluorescence, MLSMR starter and 10KST1 sets, primary screen (AID 487;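 active = visually confirmed hit in the image check and inhibition above 20%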;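 for inhibition: signal is fraction of cell area covered by stained E-selectin grains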;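 for nuclei count: 100% = median nuclei count of all wells on the same plate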); details: HUVEC TNFalpha-induced E-selectin immunofluorescence imaging, at 2 µM; inhibition: stronger effect = higher value; nuclei count: measured here: cell number, toxicity
[4] = Primary imaging screen for DUSP6 inhibitors that restore phospho-Erk in transfected HeLa cells, chemical complementation (AID 609;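 active = compounds giving at least 50% inhibition in the cell-based MKP-3 phosphatase rescue imaging test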;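 for inhibition: phospho-Erk level distribution per well compared with pooled transfected vehicle control wells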); details: HeLa MKP-3 transfected, phospho-Erk imaging KS statistic, at 10 µM, cells stimulated with TPA for 15 min
[5] = target: Dual specificity protein phosphatase 6 (Homo sapiens) (UniProt Q16828); experiment: as above; details: HeLa MKP-3 transfected, phospho-Erk imaging KS statistic; at 10 µM; stronger effect = higher value; cells stimulated with TPA for 15 min
[6] = target: Voltage-gated potassium channel subunit beta-2 (Rattus norvegicus) (UniProt P62483); experiment: inhibitors of rat Kvbeta2 reductase activity – biochemical, NADPH fluorescence, primary screen (AID 622;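 active = fluorescence slope higher than the sample average by over 3 SD, cut at about -0.22 in these data, passing the limit was not always enough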;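 note: slope of raw intensity against log time taken from 70 to 1610 s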); details: recombinant KvBeta, 4-cyanobenzaldehyde reduction, at 10 µM, stronger effect = higher value
[7] = target: Voltage-gated potassium channel subunit beta-2 (Rattus norvegicus) (UniProt P62483); experiment: enhancers of rat Kvbeta2 NADPH turnover – biochemical, NADPH fluorescence, primary screen (AID 623;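 active = NADPH fluorescence slope more negative than the mean of all samples by about 3 SD, 99.7% confidence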;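 note: fluorescence intensity change per second fitted from 20 to 320 s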); details: Recombinant KvBeta, NADPH fluorescence decrease slope, 10 min; at 10 µM; stronger effect = lower value
[8] = target: Alpha-2C adrenergic receptor (Homo sapiens) (UniProt P18825); experiment: compounds altering alpha2C-coupled GIRK flux – cell-based, HEK293 alpha2C/GIRK1/2, thallium flux, primary screen (AID 624;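 active = fluorescence slope after compound addition differing from the mean of all screened samples at 99.7% confidence, in either direction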;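 note: slope of fluorescence ratio to pre-addition baseline per second over 15 to 24 s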); details: thallium flux BTC fluorescence, at 10 µM, actives lie on both sides
[9] = target: Muscarinic acetylcholine receptor M4 (Homo sapiens) (UniProt P08173); experiment: M4-linked GIRK flux change, two-sided – cell-based, HEK293 M4/GIRK, thallium flux, BTC-AM, M4 allosteric agonist project, primary screen (AID 625;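 active = fluorescence slope after compound addition differing from the mean of all tested samples at 99.7% confidence, mostly higher but some lower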;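 note: thallium influx through GIRK channels coupled to M4 in HEK293 cells with BTC-AM dye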); details: at 10 µM, actives lie on both sides
[10] = inhibitors of larval lipid processing in zebrafish, primary screen, whole organism, PED6 fluorescence, gall bladder and intestine (AID 686;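 active = a full or partial loss of lipid-probe fluorescence in the fish gall bladder, intestine or both, judged by eye; inactive = no fluorescence loss, or compound toxic to the fish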;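 note: larvae 5 to 7 days old with five fish per well; signal comes from phospholipase A2 cleavage of quenched PED6 carried via bile; overnight exposure to compound and PED6 before scoring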); details: Zebrafish larvae PED6 lipid processing, fluorescence scoring; screened at 20 µM (by protocol)
[11] = loss of swimming-algae plug formation – whole organism, Chlamydomonas reinhardtii, WT vs cilia-less mutant, absorbance, 96-well, primary screen (AID 463189); details: Chlamydomonas reinhardtii gravitaxis, OD600 absorbance, 2 days; at 10 µM; stronger effect = higher value;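 note: 0% = wild type cc124 cells in DMSO and 100% = ciliumless bld1 mutant cells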
[12] = blockers of RIG-like receptor reporter activation – cell-based, Sendai virus stimulus, luciferase, 10K MLSCN set, TLR/RLR signaling modifier project, primary screen (AID 602276;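 active = inhibition at or above 50% at 10 µM; inactive = inhibition below 50%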;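 note: firefly luciferase from ISG56 promoter only with Renilla not read in this screen; 0% = Sendai virus plus DMSO and 100% = medium plus DMSO without virus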); details: HEK293 RL24 IRF3 luciferase reporter, at 10 µM, stronger effect = higher value
[13] = TLR3 IRF3 reporter activation blockers – cell-based, poly I:C stimulus, luciferase, 10K MLSCN set, primary screen (AID 602277;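 active = inhibition of the reporter signal at or above 50%; inactive = inhibition below 50%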); details: HEK293-TLR3 RL24 IRF3 luciferase reporter, at 10 µM, stronger effect = higher value
[14] = measured here: cell density z-score
[15] = measured here: nuclear c-Myc green intensity z-score
[16] = measured here: nuclear pErk red intensity z-score, stronger effect = higher value

Dual specificity protein phosphatase 6 (Homo sapiens), sequence (Q16828 whole entry, looked up): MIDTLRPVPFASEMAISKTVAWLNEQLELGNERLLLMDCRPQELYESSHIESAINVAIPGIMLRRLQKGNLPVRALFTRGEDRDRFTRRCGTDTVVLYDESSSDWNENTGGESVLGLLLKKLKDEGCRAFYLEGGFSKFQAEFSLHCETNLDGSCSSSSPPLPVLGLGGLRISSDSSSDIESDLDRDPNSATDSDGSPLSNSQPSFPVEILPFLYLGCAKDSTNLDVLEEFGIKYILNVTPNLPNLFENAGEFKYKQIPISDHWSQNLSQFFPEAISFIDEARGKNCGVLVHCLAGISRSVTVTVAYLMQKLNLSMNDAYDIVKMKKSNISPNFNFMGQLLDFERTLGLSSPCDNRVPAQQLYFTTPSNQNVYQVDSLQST
Muscarinic acetylcholine receptor M4 (Homo sapiens), sequence (P08173 whole entry, looked up): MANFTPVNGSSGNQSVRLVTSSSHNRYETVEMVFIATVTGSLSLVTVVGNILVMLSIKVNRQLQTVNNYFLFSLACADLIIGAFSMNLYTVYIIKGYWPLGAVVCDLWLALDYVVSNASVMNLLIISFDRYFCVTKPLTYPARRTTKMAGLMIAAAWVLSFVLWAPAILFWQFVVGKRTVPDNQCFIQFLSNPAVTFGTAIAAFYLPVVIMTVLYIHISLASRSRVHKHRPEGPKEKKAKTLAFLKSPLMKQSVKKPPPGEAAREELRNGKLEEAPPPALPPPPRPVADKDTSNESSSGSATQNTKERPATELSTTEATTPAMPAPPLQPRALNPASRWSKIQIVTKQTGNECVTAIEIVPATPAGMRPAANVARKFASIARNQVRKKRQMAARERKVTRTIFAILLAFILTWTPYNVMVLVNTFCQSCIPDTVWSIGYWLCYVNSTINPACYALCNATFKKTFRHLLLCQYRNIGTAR
Alpha-2C adrenergic receptor (Homo sapiens), sequence (P18825 whole entry, looked up): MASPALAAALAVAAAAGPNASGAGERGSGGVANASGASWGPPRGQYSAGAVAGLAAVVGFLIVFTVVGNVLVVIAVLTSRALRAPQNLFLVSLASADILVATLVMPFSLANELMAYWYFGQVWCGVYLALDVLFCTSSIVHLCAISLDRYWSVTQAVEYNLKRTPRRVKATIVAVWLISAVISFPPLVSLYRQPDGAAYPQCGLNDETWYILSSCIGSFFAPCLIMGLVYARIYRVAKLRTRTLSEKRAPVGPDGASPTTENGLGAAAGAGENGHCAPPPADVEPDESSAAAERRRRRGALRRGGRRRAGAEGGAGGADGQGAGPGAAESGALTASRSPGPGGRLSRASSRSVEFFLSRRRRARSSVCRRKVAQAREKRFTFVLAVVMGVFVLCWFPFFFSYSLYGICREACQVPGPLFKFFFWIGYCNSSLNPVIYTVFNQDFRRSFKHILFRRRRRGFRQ
Voltage-gated potassium channel subunit beta-2 (Rattus norvegicus), sequence (P62483 whole entry, looked up): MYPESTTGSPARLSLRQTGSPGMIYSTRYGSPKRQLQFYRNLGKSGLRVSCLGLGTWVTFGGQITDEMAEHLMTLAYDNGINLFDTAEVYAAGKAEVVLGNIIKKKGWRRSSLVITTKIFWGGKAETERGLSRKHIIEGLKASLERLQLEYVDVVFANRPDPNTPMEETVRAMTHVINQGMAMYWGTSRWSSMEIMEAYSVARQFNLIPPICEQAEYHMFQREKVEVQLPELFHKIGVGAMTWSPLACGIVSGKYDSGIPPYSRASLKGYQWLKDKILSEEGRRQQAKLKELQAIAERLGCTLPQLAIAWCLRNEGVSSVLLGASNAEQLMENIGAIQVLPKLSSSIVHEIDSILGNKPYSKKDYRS

Row | SMILES | cell count [1] | inhibition [1] | inhibition of aggregation [2] | nuclei count [2] [%] | inhibition [3] | nuclei count [3] [%] | z-score [4, 14] | z-score [4, 15] | z-score [4, 16] | inhibition [5] | fluorescence slope [6] | NADPH fluorescence slope [7] | slope [8] | fluorescence slope [9] | outcome [10] | inhibition [11] | inhibition [12] | inhibition [13]
1 | Cc1nnc(NCc2n[nH]c(=O)c3ccccc23)c2ccccc12 | 459 | -4.7% (inactive) | -19.6% (inactive) | 51.5 | -23.8% (inactive) | 118 | -2.3 | 1.26 | 1.58 | 7.21% (inactive) | -0.502 (inactive) | -0.000115 (inactive) | 0.00499 (inactive) | 0.0052 (inactive) | inactive | -15.8% (inactive) | 4.22% (inactive) | -7.48% (inactive)
2 | CCN(CC)CCN1C(=O)C(=O)/C(=C(/O)c2c(C)[nH]c(C(=O)OC)c2C)C1c1ccco1 (stereo not given) | 572 | -11.8% (inactive) | -5.3% (inactive) | 105 | 26.1% (inactive) | 120 | -1.72 | 1.35 | -0.00455 | -11.9% (inactive) | -0.473 (inactive) | -1.4e-05 (inactive) | 0.00421 (inactive) | 0.00487 (inactive) | inactive | 4.53% (inactive) | 4.22% (inactive) | 6.98% (inactive)
3 | CC(C)CNC(=O)c1c(N)n(/N=C/c2ccccn2)c2nc3ccccc3nc12 | 533 | -2.3% (inactive) | -1.4% (inactive) | 105 | -33.4% (inactive) | 129 | 1.46 | -0.805 | -0.75 | 4.37% (inactive) | -0.43 (inactive) | -3.5e-05 (inactive) | 0.00506 (inactive) | 0.0059 (inactive) | inactive | 31.2% (inactive) | -0.468% (inactive) | -13.1% (inactive)
4 | CN(C)C(CN1C(=O)C2CC=CCC2C1=O)c1cn(C)c2ccccc12 (stereo not given) | 665 | 2.5% (inactive) | 12.2% (inactive) | 99.9 | -48.8% (inactive) | 124 | -1.61 | 2.35 | 0.886 | -3.95% (inactive) | -0.474 (inactive) | -2.6e-05 (inactive) | 0.00544 (inactive) | 0.00462 (inactive) | inactive | -7.45% (inactive) | 24.3% (inactive) | 46.8% (inactive)
5 | COc1ccc(N2CCN(c3nc4c(c(=O)[nH]c(=O)n4C)n3CCCc3ccccc3)CC2)cc1 | 636 | 6.6% (inactive) | 2.8% (inactive) | 100 | -69.3% (inactive) | 112 | 0.546 | -1.43 | 0.632 | 14.7% (inactive) | -0.429 (inactive) | -3.7e-05 (inactive) | 0.0083 (inactive) | 0.0059 (inactive) | inactive | 1.13% (inactive) | 12.8% (inactive) | 18.8% (inactive)
6 | Cc1ccc(SCc2[nH]nc3c2C(c2ccc(C)o2)C(C#N)=C(N)O3)cc1 (stereo not given) | 571 | -2.5% (inactive) | 15.4% (inactive) | 62.4 | -2.7% (inactive) | 91.7 | -2.32 | 1.82 | 1.99 | 24% (inactive) | -0.515 (inactive) | -5.6e-05 (inactive) | 0.0059 (inactive) | 0.00561 (inactive) | inactive | 25.7% (inactive) | -13.7% (inactive) | -11.1% (inactive)
7 | CCOC(=O)Cc1nnc(Nc2cccc(O)c2)c2ccccc12 | 621 | -1.7% (inactive) | -13.1% (inactive) | 99.2 | -46.3% (inactive) | 131 | -1.97 | 0.184 | 0.582 | -15.1% (inactive) | -0.457 (inactive) | -9.4e-05 (inactive) | 0.00496 (inactive) | 0.0057 (inactive) | inactive | -9.07% (inactive) | 0.504% (inactive) | -8.25% (inactive)
8 | CCSc1nc(O)c(C2OC(=O)c3c2ccc(OC)c3OC)c(=O)n1-c1ccccc1 (stereo not given) | 504 | 5.8% (inactive) | -6.1% (inactive) | 108 | -157% (inactive) | 146 | 0.533 | 0.786 | -0.555 | 1.98% (inactive) | -0.416 (inactive) | -4.4e-05 (inactive) | 0.00632 (inactive) | 0.00691 (inactive) | inactive | -7.19% (inactive) | 13.8% (inactive) | 25.6% (inactive)
9 | Cc1ccc(-c2nnc(-c3cccc(Br)c3)o2)cc1 | 512 | -1.8% (inactive) | -23.2% (inactive) | 96.1 | -41.7% (inactive) | 126 | 0.516 | 0.261 | 0.911 | -15.1% (inactive) | -0.487 (inactive) | -9.8e-05 (inactive) | 0.00623 (inactive) | 0.00652 (inactive) | inactive | 8.63% (inactive) | -18% (inactive) | -64% (inactive)
10 | CCOc1ccc2nc(SCC(=O)Nc3ncccn3)[nH]c2c1 | 478 | -3.6% (inactive) | -10.2% (inactive) | 111 | -10.6% (inactive) | 138 | -1.13 | -0.409 | 1.4 | 1.98% (inactive) | -0.358 (inactive) | -4.6e-05 (inactive) | 0.00651 (inactive) | 0.00652 (inactive) | inactive | 10.6% (inactive) | -10.6% (inactive) | 99.1% (active)
